# Assay outcomes (PubChem BioAssay)
# CYP2C19 inhib: human CYP2C19 inhibition; P33261; CYP2C19 Supersomes, luciferin-H EGE luminescence, 30 min; inhibition, % at 5 µM; 96,000 tested, 21% active; AID 778;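 active means CYP2C19 inhibition above a set limit at 5 µM in the primary screen, cut at about 50% in these data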;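 further: plate controls were negative control wells for no effect and 2.5 mM tranylcypromine positive control for full effect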
# CYP2C9 inhib: inhibitors of human CYP2C9 | CYP2C9 Supersomes, luciferin-H conversion, luminescence | inhibition, % at 5 µM | 96,000 tested, 20% active | AID 777 | P11712;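 active means blocking of liver enzyme CYP2C9 beyond about 50% at 5 µM, limit read from the data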
# Target sequence (P11712 whole entry, looked up): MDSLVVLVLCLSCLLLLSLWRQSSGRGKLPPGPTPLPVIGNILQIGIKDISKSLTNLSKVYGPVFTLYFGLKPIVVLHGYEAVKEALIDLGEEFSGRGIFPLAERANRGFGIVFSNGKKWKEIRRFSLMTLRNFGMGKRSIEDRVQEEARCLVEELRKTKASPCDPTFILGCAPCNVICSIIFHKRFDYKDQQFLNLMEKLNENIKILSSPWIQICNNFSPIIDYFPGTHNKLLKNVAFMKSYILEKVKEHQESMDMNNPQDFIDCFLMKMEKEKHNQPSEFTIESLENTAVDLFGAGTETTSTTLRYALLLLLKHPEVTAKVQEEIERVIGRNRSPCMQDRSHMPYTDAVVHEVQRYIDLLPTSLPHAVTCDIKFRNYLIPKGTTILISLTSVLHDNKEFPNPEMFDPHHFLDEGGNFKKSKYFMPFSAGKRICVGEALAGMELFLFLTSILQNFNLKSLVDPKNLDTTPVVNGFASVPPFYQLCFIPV
# PLAP act: human PLAP activation; P05187; purified PLAP enzyme, luminescent substrate read-out; hits give high values; activation fold at 20 µM; 96,000 tested, 1.2% active; in the data active means activation fold above about 2
# CYP2C9 act: activators of human CYP2C9; recombinant CYP2C9, luciferin-H conversion, luminescence; hits give high values; factor 1 = untreated enzyme, 0 = blocked; activation factor at 5 µM; 96,000 tested, 1.4% active; AID 1024;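 active means activation factor of 2 or more for CYP2C9 at a 5 µM dose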;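 further: 0 = sulfaphenazole-blocked wells and 1 = vehicle-only wells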
# CYP2C19 activ: increases human CYP2C19 enzyme activity; P33261; recombinant CYP2C19, luciferin-H EGE luminescence; hits give high values; 0 = fully inhibited enzyme, 1 = untreated enzyme; activation factor at 5 µM; 96,000 tested, under 10 active; AID 1025;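 active means activation factor of at least 2 at 5 µM in the primary screen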;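 further: 0 = wells with 2.5 mM tranylcypromine and 1 = vehicle-only wells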
# * = called active by the depositor. This is a sample that favours compounds with a hit; in the whole collection about 31% have one here.
SMILES,CYP2C19 inhib,CYP2C9 inhib,PLAP act,CYP2C9 act,CYP2C19 activ
O=C(Nn1c(C2CC2)nc2ccccc2c1=O)c1ccco1,18,15,0.9,0.8,0.8
O=C(CCNc1ccc(F)c(Cl)c1)c1ccco1,32,20,0.8,0.8,0.7
CCOc1ccc(NC(=O)CCCOc2cc(=O)n(C)c3ccccc23)cc1,26,71*,0.9,0.3,0.7
CCOC(=O)c1oc2cc(O)ccc2c(=O)c1-c1csc(C)n1,-9,4,0.9,1,1.1
C=CCOc1cccc(C2C(C(=O)c3ccco3)=C(O)C(=O)N2CCN2CCOCC2)c1 (stereo not drawn),4,5,1.5,0.9,1
CC1(C(=O)NC2CCCCCCC2)CCC(=O)N1Cc1cccnc1 (stereo not drawn),14,16,1.1,0.8,0.9
COC(=O)c1c(-c2ccc(Br)cc2)csc1NC(=O)Cc1ccc(OC)c(OC)c1,31,63*,1.7,0.4,0.7
CN1C(=O)CSC1=NCC12CC3CC(CC(C3)C1)C2,-2,20,0.8,0.8,1
Cc1onc(-c2ccccc2)c1C(=O)N1CCN(C)CC1,-15,-19,1,1.2,1.1
CCCn1nnnc1NC(=O)c1ccc(C)cc1Cl,38,26,0.9,0.7,0.6
CCN(CC)CC(=O)Nc1ccc2c(c1)N(C(=O)CN(CC)CC)c1ccccc1CC2,12,70*,1.8,0.3,0.9
O=C(COC(=O)c1ccccc1C(=O)N1CCN(c2ccccc2)CC1)Nc1ccc(F)cc1,72*,91*,1.5,0.1,0.3
Cc1cc(C)n(Cc2ccc(Cl)cc2Cl)c(=O)c1S(=O)(=O)c1ccccc1,44,92*,1,0.1,0.6
COc1cccc(CNc2ccc(N3CCCCC3)cc2)c1OC,80*,-150,1.5,2.5*,0.2
Cn1c(=O)c2c(nc(Oc3ccc4ccccc4c3)n2C)n(C)c1=O,22,19,1.3,0.8,0.8
COc1ccc(CCC(=O)Nc2ccc3c(c2)OCCO3)cc1,6,32,1.1,0.7,0.9
N=c1n(Cc2ccccc2)c2ccccc2n1CC(O)COc1ccccc1 (stereo not drawn),-2,-1,1.1,1,1
CCCCn1c(=O)[nH]c(=O)c2c1nc(COC(=O)c1c(C)noc1C)n2CCC,68*,97*,1.2,0,0.3
Cc1ccc(S(=O)(=O)C2(C(=O)N(C)C3CCCCC3)CC2)cc1,50*,8,1.1,0.9,0.5
CC(C)CCN(C)C1CCN(S(=O)(=O)c2cccc(C(F)(F)F)c2)CC1,52*,28,1.5,0.7,0.5
CSc1nc2ccc(N3C(=O)C4CCCCC4C3=O)cc2s1 (stereo not drawn),10,15,1,0.8,0.9
Cc1[nH]nc2c1C(C(C)C)C(C#N)=C(N)O2 (stereo not drawn),43,27,1.3,0.7,0.6
O=c1c2ccccc2nc(SCc2cn3ccsc3n2)n1-c1ccccc1,84*,94*,1,0.1,0.2
O=c1c(-c2nc3ccccc3o2)c2oc3ccccc3n2c2ccccc12,8,6,0.8,0.9,0.9
O=C(NCc1ccccn1)C1CCN(S(=O)(=O)c2ccccc2)CC1,15,4,1.1,1,0.8
SMILES,CYP2C19 inhib,CYP2C9 inhib,PLAP act,CYP2C9 act,CYP2C19 activ
Cc1cccc(C)c1NC(=O)/C(=C/c1ccco1)c1ccccc1,43,70*,1.1,0.3,0.6
Cc1nn(Cc2ccc([N+](=O)[O-])cc2)c(=O)n1-c1c(F)cccc1F,59*,5,1,1,0.4
CC1CCCN(C(=O)Cn2c(-c3nonc3N)nc3ccccc32)C1 (stereo not drawn),36,22,1.1,0.8,0.6
CCn1c(C)nc2cc(C(=O)OC(C(F)(F)C(F)F)C(F)(F)C(F)F)ccc21,48,54*,1.4,0.5,0.5
COc1ccc(-c2oc3ccccc3c(=O)c2OC(=O)c2ccc(C)cc2)cc1,84*,89*,0.9,0.1,0.2
Cc1ccc(C)c2[nH]c(=O)c(CN(Cc3nnnn3C3CCCCC3)CC3CCCO3)cc12 (stereo not drawn),93*,65*,1.8,0.4,0.1
CCOC(=O)N1CCN(Cc2nc3c(c(=O)[nH]c(=O)n3C)n2Cc2cc(C)ccc2C)CC1,28,72*,1.8,0.3,0.7
CC(C)CNC(=O)c1cccc(C(=O)NCC(C)C)c1,38,33,1.2,0.7,0.6
CCn1c(SCC(=O)N2CCCC(C)C2)nnc1-c1ccc(S(=O)(=O)N2CCN(C)CC2)cc1 (stereo not drawn),-8,-2,2*,1,1.1
Cc1ccc(NC(=O)CCc2ccc(S(=O)(=O)NC3CCCCC3)cc2)cc1,22,41,1,0.6,0.8
COCCn1c(C)cc(C(=O)CSc2n[nH]c(N)n2)c1C,8,-86,1.6,1.9,0.9
Cc1ccc(-n2c(=O)[nH]cc(C(=O)Nc3ccc4c(c3)OCCO4)c2=O)cc1C,-5,12,1.3,0.9,1.1
COc1cc(N2CCOCC2)ncn1,-19,-22,0.9,1.2,1.2
CN(CC(=O)N1CCN(c2ccc(F)cc2)CC1)S(=O)(=O)c1ccc(F)cc1,18,-2,1.1,1,0.8
COC(=O)C1=C(C)N(c2ccc(OC)c(OC)c2)C(=O)C1,18,74*,1.3,0.3,0.8
NC(=O)CC12CC3CC(C1)CC(CC(N)=O)(C3)C2,0,8,0.8,0.9,1
CCN(C(=O)COc1ncnc2ccc(Br)cc12)C1CCS(=O)(=O)C1 (stereo not drawn),-11,-10,1,1.1,1.1
S=C(NCCC(c1ccccc1)c1ccccc1)Nc1cccc(Cl)c1,81*,81*,1.4,0.2,0.2
COc1ccccc1NC(=O)C(C)N1CCN(C/C=C/c2ccccc2)CC1 (stereo not drawn),60*,37,1.6,0.6,0.4
Cc1ccccc1C(=O)Nc1ccccc1-n1cccc1,12,-7,0.9,1.1,0.9
Cc1ccc(NS(=O)(=O)c2cc(C(=O)N3CCOCC3)ccc2C)cc1C,26,8,1.2,0.9,0.7
Cc1nn(CC2CCCCC2)c(N)c1-c1ccccc1,98*,92*,0.9,0.1,0
COc1ccc(NC(=O)Cn2c(=O)n(CC(=O)NCc3ccco3)c(=O)c3ccccc32)cc1OC,-16,7,1.1,0.9,1.2
O=C(CSc1nc2ccccc2[nH]1)NCCCn1ccnc1,92*,95*,2*,0.1,0.1
O=Nc1ccc(NOC(=O)c2ccc(Br)cc2)cc1,17,10,1,0.9,0.8
CCOC(=O)c1sc(N)c(C#N)c1CSc1nnc(C2CC2)n1N,88*,74*,1,0.3,0.1
c1ccc(-c2ccc(Oc3cc(N4CCOCC4)nc(-c4ccccc4)n3)cc2)cc1,-1,16,0.8,0.8,1
